Laboratory results: PubChem BioAssay AID1159580 (chemical genetic matrix, 2015)
Where “and” joins values, the source holds several entries; their conditions need not be identical. Equal entries are not always repeated. Hit rate of the full screen: of about 5,500 compounds, about 2,000 (36%) were called active. Roughly 18% stayed inconclusive and do not appear here. No stated cut-off is given here; in the data, active means normalized growth mostly below about 0.91 (no sharp cut-off); inconclusive means no clear call, values can overlap the other calls; inactive means mostly above about 0.92. This is one part of the list.

Assay: chemical genetic growth profiling, strain panel (AID 1159580);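 further: tested at 20 µM; growth read once vehicle control cultures reached saturation at 30 °C; 1 = growth at the plate median or of vehicle wells; lower values mean less growth of the strain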
Conditions: S. cerevisiae deletion strains, growth OD
[1] = locus YAL040C, strain CLN3, active compounds read low
[2] = locus YER002W, strain NOP16, active compounds read low
[3] = locus YNL175C, strain NOP13, active compounds read low
[4] = locus YNL197C, strain WHI3, active compounds read low
[5] = locus YNL224C, strain SQS1, active compounds read low
[6] = locus YOR083W, strain WHI5 (second series), active compounds read low
[7] = locus YPL241C, strain CIN2, active compounds read low
[8] = locus YMR307W, strain GAS1, active compounds read low
[9] = locus YNL322C, strain KRE1, active compounds read low

Measured: normalized growth

CN(Cc1cnc2nc(N)nc(N)c2n1)c1ccc(C(=O)N[C@H](CCC(=O)O)C(=O)O)cc1
inactive: [1] 1 | [2] 0.996 | [3] 1 | [4] 1.01 | [5] 0.981 | [6] 1.04 | [7] 0.984

Nc1nc2ncc(CNc3ccc(C(=O)N[C@@H](CCC(=O)O)C(=O)O)cc3)nc2c(=O)[nH]1
inactive: locus YAL021C, strain ccr4, active compounds read low 0.993 | locus YAL026C, strain drs2, active compounds read low 1.01 | locus YAL030W, strain snc1, active compounds read low 0.998 | locus YBL061C, strain skt5, active compounds read low 1 | locus YBR009C, strain hhf1, active compounds read low 1.01 | locus YBR021W, strain FUR4, active compounds read low 1.04 | locus YBR023C, strain chs3, active compounds read low 0.995 | locus YBR171W, strain sec66, active compounds read low 0.996 | locus YBR229C, strain ROT2, active compounds read low 0.992 | locus YBR231C, strain swc5, active compounds read low 0.996 | locus YBR279W, strain paf1, active compounds read low 0.996 | locus YCL011C, strain gbp2, active compounds read low 1 | locus YCL016C, strain dcc1, active compounds read low 0.998 | locus YCL029C, strain bik1, active compounds read low 0.976 | locus YCL061C, strain MRC1, active compounds read low 0.998 | locus YCL069W, strain vba3, active compounds read low 1 | locus YCR088W, strain abp1, active compounds read low 1 | locus YDL005C, strain med2, active compounds read low 1 | locus YDL035C, strain GPR1, active compounds read low 0.995 | locus YDL040C, strain nat1, active compounds read low 0.995 | locus YDL074C, strain BRE1, active compounds read low 0.993 | locus YDL101C, strain DUN1, active compounds read low 0.996 | locus YDL185W, strain tfp1, active compounds read low 0.956 | locus YDL192W, strain arf1, active compounds read low 0.976 | locus YDR001C, strain nth1, active compounds read low 0.997 | locus YDR069C, strain doa4, active compounds read low 0.999 | locus YDR101C, strain arx1, active compounds read low 0.982 | locus YDR137W, strain rgp1, active compounds read low 1.03 | locus YDR159W, strain sac3, active compounds read low 1.01 | locus YDR162C, strain NBP2, active compounds read low 1.02 | locus YDR195W, strain ref2 0.993 | locus YDR297W, strain sur2, active compounds read low 0.997 | locus YDR318W, strain mcm21, active compounds read low 0.99 | locus YDR334W, strain swr1, active compounds read low 1 | locus YDR335W, strain msn5, active compounds read low 0.997 | locus YDR388W, active compounds read low 0.976 | locus YDR392W, strain spt3, active compounds read low 0.941 | locus YDR502C, strain sam2, active compounds read low 0.986 | locus YEL003W, strain gim4, active compounds read low 1.01 | locus YEL037C, strain rad23, active compounds read low 1 | locus YEL061C, strain CIN8 (second series), active compounds read low 1 | locus YEL061C, strain CIN8, active compounds read low 0.988 | locus YER015W, strain faa2, active compounds read low 1 | locus YER016W, strain bim1, active compounds read low 1.01 | locus YER110C, active compounds read low 0.952 | locus YER111C, strain swi4, active compounds read low 0.985 | locus YER155C, strain BEM2 (second series), active compounds read low 1.01 | locus YER155C, strain BEM2, active compounds read low 0.986 | locus YER167W, strain BCK2, active compounds read low 0.99 | locus YFR010W, strain ubp6, active compounds read low 1.01 | locus YGL078C, strain dbp3, active compounds read low 0.998 | locus YGL086W, strain mad1, active compounds read low 0.968 | locus YGL167C, strain pmr1, active compounds read low 1 | locus YGL173C, strain kem1, active compounds read low 0.996 | locus YGL227W, strain vid30, active compounds read low 0.993 | locus YGL240W, strain doc1, active compounds read low 1.02 | locus YGL248W, strain PDE1, active compounds read low 1.01 | locus YGL253W, strain hxk2, active compounds read low 0.993 | locus YGR078C, strain PAC10, active compounds read low 1.03 | locus YGR135W, strain pre9, active compounds read low 1 | locus YGR252W, strain gcn5, active compounds read low 1.21 | locus YHR013C, strain ard1, active compounds read low 1 | locus YHR027C, strain rpn1, active compounds read low 1 | locus YHR030C, strain SLT2, active compounds read low 0.971 and 1.02 | locus YHR079C, strain IRE1 (second series), active compounds read low 0.972 | locus YHR079C, strain IRE1, active compounds read low 1.03 | locus YHR094C, strain hxt1, active compounds read low 0.989 | locus YHR129C, strain ARP1, active compounds read low 0.99 | locus YHR142W, strain chs7, active compounds read low 0.989 | locus YHR200W, strain rpn10, active compounds read low 0.985 | locus YIL066C, strain RNR3, active compounds read low 1 | locus YIL073C, strain SPO22, active compounds read low 0.922 | locus YIL125W, strain kgd1, active compounds read low 0.94 | locus YIR030C, strain dcg1, active compounds read low 0.985 | locus YJL092W, strain hpr5, active compounds read low 0.995 | locus YJL095W, strain BCK1 (second series), active compounds read low 0.992 | locus YJL095W, strain BCK1, active compounds read low 1.05 and 1.02 | locus YJL115W, strain asf1, active compounds read low 1 | locus YJL129C, strain trk1, active compounds read low 0.993 | locus YJL134W, strain LCB3, active compounds read low 0.979 | locus YJL154C, strain vps35, active compounds read low 1 | locus YJL164C, strain tpk1, active compounds read low 0.994 | locus YJL166W, strain qcr8, active compounds read low 0.995 | locus YJL168C, strain set2, active compounds read low 1.01 | locus YJL187C, strain SWE1 (second series), active compounds read low 1.01 | locus YJL187C, strain SWE1, active compounds read low 0.999 | locus YJR043C, strain POL32, active compounds read low 1.01 | locus YJR066W, strain TOR1, active compounds read low 0.959 | locus YKL009W, strain mrt4, active compounds read low 0.954 | locus YKL068W, active compounds read low 0.98 | locus YKL085W, strain MDH1 (second series), active compounds read low 0.981 | locus YKL085W, strain MDH1, active compounds read low 0.981 | locus YKL160W, strain elf1, active compounds read low 0.987 | locus YKL190W, strain CNB1, active compounds read low 0.985 | locus YKR001C, strain vps1, active compounds read low 0.975 | locus YKR026C, strain gcn3, active compounds read low 1 | locus YKR091W, strain srl3, active compounds read low 1 | locus YLL001W, strain dnm1, active compounds read low 0.967 | locus YLL026W, active compounds read low 0.997 | locus YLL041C, strain sdh2, active compounds read low 0.998 | locus YLR027C, strain aat2, active compounds read low 1 | locus YLR039C, strain RIC1, active compounds read low 0.987 | locus YLR058C, strain SHM2, active compounds read low 0.991 | locus YLR102C, strain apc9, active compounds read low 0.957 | locus YLR113W, strain HOG1, active compounds read low 1.02 | locus YLR221C, strain rsa3, active compounds read low 0.995 | locus YLR258W, strain gsy2, active compounds read low 0.998 | locus YLR262C, strain YPT6 (second series), active compounds read low 0.998 | locus YLR262C, strain YPT6, active compounds read low 1 | locus YLR268W, strain sec22, active compounds read low 0.963 | locus YLR320W, strain mms22, active compounds read low 0.992 | locus YLR330W, strain CHS5, active compounds read low 0.979 | locus YLR342W, strain FKS1 (second series), active compounds read low 1.01 | locus YLR342W, strain FKS1, active compounds read low 0.995 | locus YLR357W, strain rsc2, active compounds read low 1.01 | locus YLR370C, strain arc18, active compounds read low 0.994 | locus YLR371W, strain rom2, active compounds read low 0.98 | locus YLR384C, strain iki3, active compounds read low 1.01 | locus YLR418C, strain cdc73, active compounds read low 1.04 | locus YML016C, strain PPZ1, active compounds read low 0.989 | locus YML032C, strain rad52, active compounds read low 0.985 | locus YML120C, strain ndi1, active compounds read low 0.995 | locus YML124C, strain tub3, active compounds read low 0.991 | locus YMR058W, strain fet3, active compounds read low 1 | locus YMR078C, strain ctf18, active compounds read low 0.982 | locus YMR125W, strain sto1, active compounds read low 0.993 | locus YMR129W, active compounds read low 1 | locus YMR205C, strain PFK2, active compounds read low 0.992 | locus YMR223W, strain ubp8, active compounds read low 0.998 | locus YMR231W, strain pep5, active compounds read low 1 | locus YMR263W, strain SAP30, active compounds read low 0.995 | [8] 1.19 | locus YNL067W, strain RPL9B, active compounds read low 1.02 | locus YNL071W, strain lat1, active compounds read low 1 | locus YNL153C, strain GIM3, active compounds read low 1.03 | locus YNL183C, strain NPR1, active compounds read low 0.947 | locus YNL209W, strain ssb2, active compounds read low 0.998 | locus YNL233W, strain BNI4, active compounds read low 1.03 | locus YNL248C, strain rpa49, active compounds read low 0.994 | locus YNL250W, strain rad50, active compounds read low 0.981 | locus YNL271C, strain bni1, active compounds read low 0.997 | locus YNL298W, strain CLA4, active compounds read low 0.989 | locus YNL307C, strain MCK1, active compounds read low 0.98 | locus YNL322C, strain KRE1 (second series), active compounds read low 0.998 | [9] 0.987 | locus YNR049C, strain mso1, active compounds read low 0.999 | locus YNR052C, strain pop2, active compounds read low 0.994 | locus YOL012C, strain htz1 0.994 | locus YOL147C, strain pex11, active compounds read low 0.985 | locus YOR001W, strain rrp6, active compounds read low 0.984 | locus YOR061W, strain CKA2, active compounds read low 0.99 | locus YOR069W, strain VPS5, active compounds read low 0.981 | locus YOR070C, strain gyp1, active compounds read low 0.996 | locus YOR080W, strain dia2, active compounds read low 1 | locus YOR083W, strain WHI5, active compounds read low 0.985 | locus YOR106W, strain vam3, active compounds read low 1.02 | locus YOR136W, strain idh2, active compounds read low 0.987 | locus YOR144C, strain elg1, active compounds read low 0.987 | locus YOR184W, strain ser1, active compounds read low 0.963 | locus YOR231W, strain MKK1, active compounds read low 1.03 | locus YOR265W, strain rbl2, active compounds read low 1.01 | locus YOR270C, strain vph1, active compounds read low 0.99 | locus YOR290C, strain snf2, active compounds read low 1.02 | locus YOR316C, strain cot1, active compounds read low 0.988 | locus YPL051W, strain arl3, active compounds read low 0.997 | locus YPL078C, strain atp4, active compounds read low 0.996 | locus YPL106C, strain sse1, active compounds read low 0.963 | locus YPL240C, strain hsp82, active compounds read low 0.985 | locus YPL256C, strain CLN2, active compounds read low 1.02 | locus YPR119W, strain clb2, active compounds read low 0.976 | locus YPR141C, strain kar3, active compounds read low 0.979 | locus YPR163C, strain tif3, active compounds read low 0.993 | locus YPR167C, strain met16, active compounds read low 0.97 | strain wtn01, active compounds read low 0.971

O=C(O)CC[C@@H](NC(=O)c1ccccc1C(=O)O)C(=O)O
inactive: locus YAL013W, strain DEP1, active compounds read low 1.02 | [1] 0.995 | locus YCL061C, strain MRC1 (second series), active compounds read low 1.01 | locus YDR363W, strain ESC2, active compounds read low 1.01 | [2] 1.03 | locus YGR229C, strain SMI1, active compounds read low 1.03 | locus YJR075W, strain HOC1, active compounds read low 1.01 | [8] 1 | [3] 1 | [4] 1.01 | [5] 1.01 | [9] 1 | [6] 1.02 | [7] 1.01
